Laboratory results reported in PubChem BioAssay AID1159569 (Broad Institute, 2015).
Measured potencies and affinities stand elsewhere. Inconclusive results are not listed. Unmarked numbers belong to inactive results. No rule for the calls is given here.

Assay: HepG2 cell cytotoxicity, dose response, cytotoxicity control, plate reader, dry powder samples (AID 1159569)
Settings: HepG2 cytotoxicity counterscreen; series mostly up to 50 µM; activity change, negative = cytotoxicity: at the top concentration

SMILES | activity change, negative = cytotoxicity
C[C@H](CO)N1C[C@H](C)[C@@H](CN(C)C(=O)Nc2cccc3ccccc23)Oc2ccc(NC(=O)Nc3ccc(C(F)(F)F)cc3)cc2C1=O | -10.9%
COc1ccc2c3c([nH]c2c1)[C@H](CO)N(S(=O)(=O)c1ccc(C)cc1)CC31CCN(C(=O)Cc2cccnc2)CC1 | -5.11%
COc1ccccc1S(=O)(=O)N(C)C[C@H]1Oc2cc(/C=C/c3ccccc3)ccc2S(=O)(=O)N([C@H](C)CO)C[C@@H]1C | -6.95%
COc1ccc(-c2ccc([C@H]3[C@H](C#N)N(C(=O)c4cccc(F)c4)[C@H]3CO)cc2)cc1 | -21.9%
CC(C)(C)[S@](=O)N1Cc2cc(C(=O)N[C@@H]3CCN(Cc4ccccc4)C3)nc(-c3cccc(-c4cccnc4)c3)c2[C@@H]1CCO | 4.18% [at 18 µM]
O=C(c1ccccc1F)N1CC(=O)N2[C@H](CO)[C@H](c3ccc(-c4cccnc4)cc3)[C@H]2C1 | -2.27%
CO[C@@H]1CN(C)C(=O)c2ccc(NC(=O)Nc3ccccc3F)cc2OC[C@@H](C)N(CCC(F)(F)F)C[C@H]1C | -11.2% [at 56 µM]
COc1ccc(S(=O)(=O)Nc2ccc3c(c2)CC(=O)N([C@H](C)CO)C[C@H](C)[C@H](CN(C)S(=O)(=O)c2ccc(C)cc2)O3)cc1 | -7.31%
COc1cccc(S(=O)(=O)N(C)C[C@@H]2OCc3ccccc3-c3c(n(C)c4ccccc34)C(=O)N([C@H](C)CO)C[C@@H]2C)c1 | -41.5%
Cc1ccc(S(=O)(=O)N(C)C[C@H]2OCc3ccccc3-c3c(n(C)c4ccccc34)C(=O)N([C@@H](C)CO)C[C@@H]2C)cc1 | -21.5%
CCCC(=O)Nc1ccc2c(c1)OC[C@@H](C)N(Cc1ccccc1F)C[C@@H](C)[C@H](OC)CN(C)C2=O | -6.21%
COc1ccc(C#Cc2ccc3c(c2)O[C@@H](CN(C)S(=O)(=O)c2ccccc2F)[C@@H](C)CN([C@H](C)CO)S3(=O)=O)cc1 | -4.47%
CO[C@@H]1CN(C)C(=O)c2ccc(NC(=O)Nc3ccccc3F)cc2OC[C@@H](C)N(Cc2ccccc2F)C[C@H]1C | -9.48%
COc1cccc(C#Cc2cnc3c(c2)C(=O)N([C@@H](C)CO)C[C@H](C)[C@@H](CN(C)C(=O)C2CCCCC2)O3)c1 | -33.1%
CC(C)NC(=O)Nc1ccc2c(c1)C(=O)N(C)[C@H]1CC[C@H](CC(=O)Nc3ccccc3)O[C@H]1CO2 | -9.14%
C[C@@H]1CN([C@@H](C)CO)C(=O)c2cccc(NC(=O)c3nc4ccccc4s3)c2O[C@H]1CN(C)C(=O)Nc1ccc2c(c1)OCO2 | -8.51%
C/C=C/c1ccc2c(c1)[C@H]1[C@H](CCN1C(=O)c1ccc(F)cc1)[C@H](CO)N2 | -28.2%
C/C=C/c1ccc2c(c1)[C@H]1[C@H](CCN1S(=O)(=O)c1ccccc1C)[C@@H](CO)N2 | -13.2%
COc1ccc(S(=O)(=O)Nc2cccc3c2O[C@H](CN(C)Cc2ccc(-c4ccccc4)cc2)[C@@H](C)CN([C@H](C)CO)C3=O)cc1 | -13.1%
COc1ccccc1S(=O)(=O)N(C)C[C@@H]1OCc2ccccc2-c2c(n(C)c3ccccc23)C(=O)N([C@@H](C)CO)C[C@@H]1C | -23.5%
CCCc1cn(CC[C@@H]2CC[C@H](NS(=O)(=O)c3ccc(-c4ccccc4)cc3)[C@H](CO)O2)nn1 | -45.1%
C[C@H]1CN([C@@H](C)CO)C(=O)c2c(c3ccccc3n2C)-c2ccccc2CO[C@@H]1CN(C)S(=O)(=O)c1ccc(F)cc1 | -19%
OC[C@H]1[C@@H](c2ccc(-c3cccnc3)cc2)[C@@H]2CN(CC3CC3)CCCCN12 | -6.11%
C/C=C/c1ccccc1[C@H]1[C@@H](C#N)N(C(=O)NC2CCCC2)[C@H]1CO | -49.4%
COc1ccc(C#Cc2ccc3c(c2)O[C@@H](CN(C)S(=O)(=O)c2ccccc2F)[C@@H](C)CN([C@@H](C)CO)S3(=O)=O)cc1 | -31.4%
C[C@H](CO)N1C[C@H](C)[C@H](CN(C)S(=O)(=O)c2ccc(C#N)cc2)OCc2ccccc2-c2c(n(C)c3ccccc23)C1=O | -36.8%
C[C@H]1CN([C@@H](C)CO)C(=O)c2cc(NC(=O)Nc3ccc(C(F)(F)F)cc3)ccc2O[C@@H]1CN(C)C(=O)Nc1cccc2ccccc12 | 2.11%
C[C@H](CO)N1C[C@H](C)[C@H](CN(C)CC2CC2)Oc2ccc(NC(=O)Nc3ccccc3)cc2CC1=O | -18.3%
C[C@@H]1CN([C@H](C)CO)C(=O)c2cc(NC(=O)Nc3ccc(C(F)(F)F)cc3)ccc2O[C@H]1CN(C)C(=O)Nc1cccc2ccccc12 | -5.2%
Cc1ccccc1-c1ccccc1[C@H]1[C@@H](C#N)N(C(=O)c2ccccc2)[C@@H]1CO | -2.64%
